# High-throughput results: PubChem BioAssay, National Center for Advancing Translational Sciences (NCATS)
# Only some compounds are listed: those with a hit (about 9.9% of all), similar ones and a draw of the others.
# ALDH1A1 inh: blocks purified human ALDH1A1 activity; 220,000 tested, 7.3% active; P00352; Potency, µM (titrated, usually from 75.3 µM), inactives show top-dose activity, negative = inhibition, actives largely listed as inhibitors; AID 1030; Purified ALDH1A1, NADH fluorescence, propionaldehyde substrate;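 further: plate controls were no enzyme wells and a reference inhibitor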
# Tau fluor cs: counter-screen for tau fibril formation inhibitors. tau K18 P301L Alexa594 fluorescence, heparin fibrillization. Potency, µM (top dose mostly 57.7 µM), without a hit: top-dose activity change, negative = decrease. 280,000 tested, 0.93% active; active means well fitted curve in the direction sought with a large enough effect; inconclusive means small, poorly fitted or top-dose-only effect, or another doubt; inactive means no such curve, though single readings can be large; an effect the other way counts as inactive or inconclusive; further: nearly all actives have a fitted effect of over 55% in size
#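 Human tau K18 P301L (15 uM unlabeled, 0.24 uM Alexa 594-labeled) in 100 mM sodium acetate pH 7 with 20 uM heparin, 6 hr at 37 C. ThT 30 uM added, 1 hr ambient; Alexa 594 FP and total fluorescence read at 555/632 nm.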
# JMJD2E inh: JMJD2E (human) inhibition | Potency, µM (titrated, usually from 57.1 µM), for inactives: at the highest dose activity change, negative = inhibition, usual class: inhibitors | JMJD2E catalytic domain, FDH-coupled NADH fluorescence (FDH is formaldehyde dehydrogenase) | 230,000 tested, 1.6% active | B2RXH2 | AID 2147;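 further: 0% = wells with enzyme and -100% = buffer wells without enzyme; nearly all actives have a fitted effect of over 50% in size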
# Target sequence (B2RXH2 1-337 limits assumed): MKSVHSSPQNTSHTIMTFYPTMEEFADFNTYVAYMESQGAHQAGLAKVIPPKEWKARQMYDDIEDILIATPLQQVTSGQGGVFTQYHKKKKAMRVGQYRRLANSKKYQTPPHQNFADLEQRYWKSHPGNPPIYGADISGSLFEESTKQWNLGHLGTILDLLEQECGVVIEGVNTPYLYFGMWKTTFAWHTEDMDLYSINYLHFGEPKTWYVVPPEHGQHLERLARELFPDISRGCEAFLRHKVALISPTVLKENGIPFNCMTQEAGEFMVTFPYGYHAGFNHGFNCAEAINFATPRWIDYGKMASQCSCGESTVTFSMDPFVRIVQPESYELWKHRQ
# Tau ThT inhib: tau fibrillization inhibition (ThT binding); Potency, µM (titrated, usually from 57.4 µM), for the others: at the top dose activity, negative = inhibition, hits mostly inhibitors; recombinant tau K18 P301L (four-repeat tau fragment), heparin-induced fibrillization, ThT fluorescence; 270,000 tested, 2.1% active; P10636; active means well fitted curve in the direction sought with a large enough effect; inconclusive means small, poorly fitted or top-dose-only effect, or another doubt; inactive means no such curve, though single readings can be large; an effect the other way counts as inactive or inconclusive; further: nearly all actives have a fitted effect of over 55% in size
#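 In this qHTS, human K18 P301L tau is incubated with compound and heparin for 6 hr at 37 C, and Thioflavin T fluorescence then reports fibril load.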
# HPGD inh: inhibitors of human 15-hydroxyprostaglandin dehydrogenase (HPGD); purified HPGD, NADH fluorescence kinetic, PGE2 substrate; 150,000 tested, 4.3% active; AID 894; P15428; Potency, µM, for the others: at the highest dose activity change, negative = inhibition, actives largely listed as inhibitors
# Target sequence (P15428 whole entry, looked up): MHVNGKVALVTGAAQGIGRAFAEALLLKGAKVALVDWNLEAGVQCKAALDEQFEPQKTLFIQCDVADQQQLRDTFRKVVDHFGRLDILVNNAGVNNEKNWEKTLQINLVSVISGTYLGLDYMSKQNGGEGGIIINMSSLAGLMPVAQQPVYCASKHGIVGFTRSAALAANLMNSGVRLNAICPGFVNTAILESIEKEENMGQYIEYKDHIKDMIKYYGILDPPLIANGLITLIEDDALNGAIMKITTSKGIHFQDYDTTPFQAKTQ
#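 NADH formation kinetics: reaction with 30 uM PGE2 and 1 mM NAD+ (final), 20 nM enzyme, Tris-HCl pH 8 with Tween 20, after 15 min compound preincubation at room temperature. Fluorescence change, last versus first of five reads.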
# Tau FP inhib: tau fibrillization inhibition (FP). P10636. K18 P301L tau heparin fibrillization, Alexa594 FP, 6 h. Potency, µM (series often up to 57.7 µM), inactives show at the top dose activity, negative = inhibition, actives largely listed as inhibitors. 280,000 tested, 0.39% active; active means well fitted curve in the direction sought with a large enough effect; inconclusive means small, poorly fitted or top-dose-only effect, or another doubt; inactive means no such curve, though single readings can be large; an effect the other way counts as inactive or inconclusive; further: nearly all actives have a fitted effect of over 55% in size
#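 Human tau K18 […] P301L fragment, 15 uM unlabeled plus 0.24 uM Alexa 594-labeled tau (final), with compound and 20 uM heparin in 100 mM sodium acetate pH 7; 6 hr at 37 C, then Alexa 594 FP read.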
# An asterisk follows results filed as active; ? = inconclusive; . = no result shown; ! = not confirmed by another sample; [ ] = remark or other dose. Unless noted, the call rests on the fitted dose curve; in most records, active means well fitted inhibition curve with a large enough effect (not every such curve was filed as active); inconclusive means small, poorly fitted or top-dose-only effect, or another doubt; inactive means no such curve, though single readings can be large or run the other way. Unless noted, on the % scale 0 is the no-effect control and ±100 the full control effect; potency means the concentration at half of the fitted maximal effect.
SMILES,ALDH1A1 inh,Tau fluor cs,JMJD2E inh,Tau ThT inhib,HPGD inh,Tau FP inhib
COc1ccc(OC)c(CNC(=O)c2nn(C)c3c2CSc2ccccc2-3)c1,.,-8%,.,-2%,.,-5%
COc1ccc(-c2coc3ccc(OC4OC(COC(C)=O)C(OC(C)=O)C(OC(C)=O)C4OC(C)=O)cc3c2=O)cc1 (stereo not given),-7%,-7%,-7%,4%,0%,2%
CC(C)Cc1nc(S(=O)(=O)c2ccc(Cl)cc2)c(N2CCOCC2)o1,?,-17%,-21%,?,-6%,?
O=C(NC(=S)Nc1nc(-c2cccc([N+](=O)[O-])c2)cs1)c1ccccc1Cl,17%,?,3%,-13%,.,-4%
O=C(NCCSc1c[nH]c2ccccc12)c1ccc(Br)o1,-11%,?,-3%,?,7.1µM*,12%
N#C/C(=C\c1ccc(Oc2ccc(C(F)(F)F)cc2[N+](=O)[O-])cc1)c1nc2ccccc2[nH]1,5%,?,?,?,-14%,?
Cc1cc(OCCCn2c(CCNC(=O)C3CCCCC3)nc3ccccc32)ccc1Cl,.,-16%,.,?,.,-8%
COc1cc(NC(=O)c2nc(-c3ccncc3)no2)cc(OC)c1OC,.,-5%,.,0%,.,-6%
O=C(Nc1nc2cc3c(cc2s1)OCCO3)c1ccc(N2C(=O)CCC2=O)cc1,.,-20%,?,.,.,-12%
COc1ccccc1CCNC(=O)c1ccc(C)o1,-2%,-3%,-2%,-1%,8.9µM*,-6%
O=C(/C=C/c1ccc(Cl)cc1Cl)NCCSc1ccccc1,3%,?,-12%,-17%,-7%,-18%
COc1cc(-c2nc3ccc(C)cn3c2Nc2ccc3c(c2)OCCO3)ccc1O,?,16µM*[quencher],?,?,?,10%
CCN1c2ccccc2-c2nc(SCC(=O)Nc3c(C)cc(C)cc3C)ncc2S1(=O)=O,.,-13%,.,-1%,.,-12%
Cc1nn(CCCC(=O)Nc2sc3c(c2C#N)CCC3)c(C)c1[N+](=O)[O-],2.5µM*,-20%,5%,-14%,22µM*,-1%
C=CCOCCN1C(=O)C2C3C=CC(C2C1=O)C1C2C(=O)N(CCOCC=C)C(=O)C2C31 (stereo not given),14µM*,2%,-1%,-3%,.,4%
O=C(Cc1cc(=O)[nH][nH]1)N/N=C/c1c(Cl)cccc1Cl,11µM*!,?,?,?,14µM*,-9%
Cc1ccc(Nc2c([N+](=O)[O-])c(=O)oc3ccccc23)cc1,?,-12%,-16%,-9%,.,-4%[2.34 µM]
COC(=O)C(CC(=O)c1ccc(Br)cc1)n1ccnc1 (stereo not given),0.45µM*,2%,13%,?,2.5µM*,10%
CCOC(=O)c1c(C)[nH]c(C)c1C(=O)CSc1nnc(-c2ccncc2)n1Cc1ccccc1,-1%,-14%,3%,-9%,-19%,-5%
O=C(c1ccco1)N(Cc1cccc([N+](=O)[O-])c1)c1ccc(Br)cc1,22µM*,-10%,-1%,-14%,.,7%
Cc1ccc(Cl)cc1NC(=O)c1ccc2nc(CCc3ccccc3)oc2c1,.,-9%,.,-13%,.,-15%
Cc1ccc(NC(=S)Nc2cccnc2)c(S(=O)(=O)N2CCCCC2)c1,?,?,?,11%,.,32µM*
O=C(CCS(=O)(=O)c1cccc2nsnc12)N1CCN(Cc2ccc3c(c2)OCO3)CC1,?,-7%,-4%,-12%,-5%,-1%
Cc1ccc(-n2ncc3c(NCCCOC(C)C)ncnc32)c(C)c1,?,?,?,-16%,-29%,?
CCn1c(SCC(=O)c2ccc(C)cc2)nnc1-c1ccoc1C,?,-22%,-14%,?,32µM*,-14%
SMILES,ALDH1A1 inh,Tau fluor cs,JMJD2E inh,Tau ThT inhib,HPGD inh,Tau FP inhib
COc1ccc(C2CC(=O)c3cnc(N4CCN(Cc5ccccc5)CC4)nc3C2)cc1 (stereo not given),?,-21%,-10%,-20%,?,3%
COC(=O)c1ccccc1NC(=O)CSc1nc2ccsc2c(=O)n1CCC(C)C,.,6%,.,8%,.,-14%
CCOC(=O)c1cnc(SC)nc1Sc1cc(Cl)ccc1Cl,?,-8%,2%,4%,7.1µM*,?
Cc1ccc2sc(N3CCN(C(=O)C4COc5ccccc5O4)CC3)nc2c1C (stereo not given),.,-23%,.,?,.,-6%
O=C(NC(=S)Nc1ccc(S(=O)(=O)Nc2nccs2)cc1)c1ccccc1F,2µM*,-18%,12%,-5%,.,-10%
COc1ccccc1C1=NNC(=Nc2cccc(S(=O)(=O)N(C)C)c2)SC1,35µM*,-23%,?,?,.,?
Nc1nc2ccccc2nc1N,?,-10%,3.2µM*,?,?,12%
O=C(NCc1ccc(F)cc1)C(=O)NCC(c1ccco1)S(=O)(=O)c1cccs1 (stereo not given),.,-19%,.,-8%,.,-8%
CSc1nncc(/C(C)=N\Nc2ccccc2C)n1,?,-16%,-13%,0.89µM*,-9%,-20%
CCOC(=O)c1c(C)[nH]c(C(=O)COC(=O)c2oc3ccccc3c2C)c1C,-3%,-3%,1%,-11%,-8%,-6%
Cc1cc(C)n(S(=O)(=O)c2ccc3ccccc3c2)n1,?,-2%,-1%,0%,-29%,?
COc1ccc2nc(NC(=O)c3cc(=O)c4ccccc4o3)sc2c1,.,-22%,.,0.89µM*,.,-9%
CN(Cc1ccccc1)S(=O)(=O)c1ccc2[nH]c3c(c2c1)CCCCC3,.,3.5µM*[quencher],.,0%,.,?
COc1ccc(CNc2nc(-c3ccccc3)nn2C(=O)c2cccs2)cc1,25µM*,?,?,-11%,-29%,?
CC(C)(C)N1CC(c2nc3ccccc3n2CCOc2ccccc2)CC1=O (stereo not given),3.2µM*,-16%,5%,-9%,-7%,0%
COc1ccc(-c2c(C#N)sc(C(N)=O)c2-c2ccc(OC)cc2)cc1,2µM*,-17%,-5%,-7%,.,-9%
NC(=S)Nc1ccc(Oc2ccc(NC(N)=S)cc2)cc1,28µM*,-25%,-5%,-13%,22µM*,12%
O=C(c1nc2ccc([N+](=O)[O-])cc2[nH]c1=O)[C@@H](O)c1ccc2c(c1)OCO2,2%[13.5 µM],.,.,.,-3%,.
CCc1oc(C(=O)O)cc1CN(CC)CC,7%,2%,7%,2%,4%,1%
